Measurements published in PubChem BioAssay (NCATS).
Several values for one entry are separate records, joined by “and”; a condition that tells them apart may be missing. Equal values may be shown once. Records with an inconclusive call do not appear. Activity calls are given as the source filed them. Unless noted, calls follow the shape of the dose curve; as a rule, active = well fitted curve in the direction sought with a large enough effect; inconclusive = small, poorly fitted or top-dose-only effect, or another doubt; inactive = no such curve, though single readings can be large; an effect the other way counts as inactive or inconclusive.

Tests used:
[1] = target: Cytochrome P450 1A2 (Homo sapiens) (UniProt P05177); assay: p450-cyp1a2 (AID 410; calls by dose curve; also: potency is read from the fitted curve at half-maximal effect)
Method in brief: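 20nM CYP1A2, 100uM Luciferin-ME (=Km), 100mM KPO4; cpd 10 min RT; +NADPH regen, 60 min RT; stop/detect 20 min; luminescence. Normalized to furafylline 57 uM = full inhibition.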

[2] = target: Glucocorticoid receptor (Homo sapiens) (UniProt P04150); assay: GR-GFP Redistribution (AID 450;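 active = compounds whose dose series gives a full or clear partial fitted curve of increased nuclear translocation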; also: potency is read from the fitted curve at half-maximal effect); details: U2OS GR-GFP nuclear translocation, laser cytometry, 2 h
[3] = target: Glucocorticoid receptor (Homo sapiens) (UniProt P04150); assay: GR-EFC Redistribution (AID 451; calls by dose curve; also: potency is read from the fitted curve at half-maximal effect); details: CHO-K1 GR-EFC translocation, beta-gal luminescence, 2 h
Method in brief: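 CHO-K1 cells expressing nuclear EA and GR-ED fragments of b-gal; compounds titrated up to 46 uM final, 2 h at 37 C. GR nuclear translocation read as complemented b-gal luminescence after 1 h RT detection.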

[4] = target: 3',5'-cyclic-AMP phosphodiesterase 4B (Homo sapiens) (UniProt Q07343); assay: qHTS Assay for Inhibitors of PDE-IV (AID 607; active = well fitted activation curve with a large enough effect in the main read-out, with a control signal flat, not every such curve was filed as active; also: % of control where 0% means no effect)
Method in brief: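 ACTOne HEK293 cells carry a modified cAMP-gated CNG channel and express endogenous PDE4; plated 1000 cells/well, compounds up to 22.9 uM final. Membrane-potential dye fluorescence (ex 535/em 590) was read; parental cells received 10 uM forskolin + 100 uM RO 20-1724.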

[5] = target: Cytochrome P450 3A4 (Homo sapiens) (UniProt P08684); assay: qHTS Assay for Activators of Cytochrome P450 3A4 (AID 885); also: nearly all actives have a fitted effect of over 65% in size
Method in brief: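 CYP3A4 activity: Luciferin-PPXE O-dealkylation, 25uM substrate, 200mM KPO4, RT throughout. Read-out is luciferase luminescence; higher values reflect activation.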

[6] = target: Ubiquitin carboxyl-terminal hydrolase 1 (Homo sapiens) (UniProt O94782); assay: Inhibitors of USP1/UAF1: Pilot qHTS (AID 504865); also: nearly all actives have a fitted effect of over 35% in size; also: potency is read from the fitted curve at half-maximal effect
Method in brief: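 Enzyme-free wells gave the negative control, while test wells held 1nM USP1/UAF1 preincubated with compound for 15 min at room temperature. Ub-Rho at 150nM final started the reaction, and fluorescence at 480/540 nm was recorded kinetically.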

[7] = target: DNA dC->dU-editing enzyme APOBEC-3G (Homo sapiens) (UniProt Q9HC16); assay: qHTS for inhibitors of Vif-A3G interactions: Validation (AID 588379); also: 0% is about no effect
Method in brief: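 Yellow fluorescence (Ex 488, Em 500-530) of Vif-coexpressing HeLa A3G-eYFP cells, scanned by Acumen cytometer, reports blocked A3G degradation. Cells plated at 700/well overnight at 37 deg C before compound addition, then a further overnight compound incubation at 37 deg C.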

[8] = test system: Zika virus NS2B-NS3 protease; assay: Primary screen GU AMC qHTS for Zika virus inhibitors (AID 1347154);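 also: 0% = no-inhibitor control and -100% = no-enzyme control; nearly all actives have a fitted effect of over 70% in size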
Method in brief: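 Unlinked Zika NS2B hydrophilic domain–NS3 protease complex at 25 nM in 10 mM Tris-HCl pH 8.0, 0.01% Tween 20, with an AMC peptide substrate. Fluorescence change (340/450 nm) over 15 min at room temperature, normalized to controls, fitted to 4-parameter Hill.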

[9] = Primary qHTS for small molecule stabilizers of the endoplasmic reticulum resident proteome: Secreted ER Calcium Modulated Protein (SERCaMP) assay (AID 1508630); also: % is scaled to controls: 0 for no effect and ±100 for the full control effect
Method in brief: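 The SH-SY5Y reporter protocol was run at 3 concentrations up to 38.3 uM (primary) or 11 concentrations (follow-up): 16 h compound, 100 nM thapsigargin for 4 h, then extracellular luciferase luminescence.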

[10] = target: Mitogen-activated protein kinase 10 (Mus musculus) (UniProt Q61831); assay: JNK3 AlphaScreen Assay (AID 530; active = well fitted curve in either direction with a large enough effect, not every such curve was filed as active;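 also: kinase came from lysate of stimulated human HepG2 cells; signal reports phosphorylation of biotinylated GST-cJun 1-79 at Ser73 with 10 µM ATP; % is scaled to controls: 0 for no effect and ±100 for the full control effect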)
Method in brief: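 HepG2 lysate (IL-1b/TNFa pre-activated) + biotin-GST-cJun 1-79 + anti-pSer73 cJun; cpd titration, 15 min RT; ATP 10 uM start; Tris pH 7.6, MgCl2, DTT, vanadate; beads in EDTA buffer; AlphaScreen.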

[11] = NFAT Signaling Pathway (AID 444; active = well fitted curve in either direction with a large enough effect, not every such curve was filed as active;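 also: carbachol stimulus at about its EC50 of 1 µM final; % is scaled to controls: 0 for no effect and ±100 for the full control effect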); details: Jurkat NFAT-bla M1, carbachol, beta-lactamase ratio, 5 h; at 38 µM (top of the series)
Method in brief: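 Jurkat cells with NFAT-driven β-lactamase reporter and co-expressed M1 receptor, stimulated with carbachol (final 1 uM, ~EC50), compound titration, 5 h at 37 °C. CCF4 loaded 1 h at RT; 460/530 nm ratio gave %activity and AC50.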

[12] = Stat Signaling Pathway (AID 446; active = well fitted curve in either direction with a large enough effect, not every such curve was filed as active;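 also: ME-180 cervical cancer cells given 40 pM IL-6 alongside compound; SIE-controlled beta-lactamase reporter measured as 460/530 nm FRET emission ratio; % is scaled to controls: 0 for no effect and ±100 for the full control effect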); details: ME-180 (cervical carcinoma) SIE beta-lactamase reporter, IL-6 stimulated, 5 h; at 38 µM (top of the series)
Method in brief: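 Compound effects on IL-6-induced STAT reporter activity were measured in ME-180 cells. After overnight culture, cells were co-treated with 40 pM IL-6 for 5 hrs before beta-lactamase substrate loading at room temperature.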

[13] = target: Guanine nucleotide-binding protein G(i) subunit alpha-1 (Homo sapiens) (UniProt P63096); assay: qHTS Assay for Inhibitors of RGS12 GoLoco Motif Activity (Green Fluorophore) (AID 879);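 also: 0% = labeled peptide with Gαi1 and full inhibition = labeled peptide alone without protein; negative values mean loss of peptide binding seen as reduced polarization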
Method in brief: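 A drop in FITC polarization marked displacement of the FITC-tagged RGS12 GoLoco peptide (10 nM) from Gαi1 (50 nM). Compounds were incubated 10 min at room temperature in Tris pH 7.5 buffer containing 150 mM NaCl, 0.1 mM GDP and 0.05% NP40; unlabeled peptide titration served as control.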

[14] = target: Pyruvate kinase (Leishmania mexicana) (UniProt Q27686); assay: qHTS Validation Assay for Inhibitors of Leishmania Mexicana Pyruvate Kinase (AID 945);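 also: 0% = DMSO only neutral control wells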
Method in brief: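 The enzyme is a highly purified E451W mutant of LmPYK used at 0.2 nM. It converts 0.5 mM PEP and 0.1 mM ADP over 1 h at room temperature; product ATP is quantified by luciferase luminescence relative to DMSO controls.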

[15] = target: Pyruvate kinase PKM (Homo sapiens) (UniProt P14618); assay: qHTS Assay for Activators of Human Muscle Pyruvate Kinase (AID 954; active = well fitted curve in the direction sought with a large enough effect, not every such curve was filed as active;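 also: 0% = uninhibited enzyme and -100% = no enzyme or full thiadiazolimine inhibition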)
Method in brief: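 A coupled luminescent readout tracked ATP made from ADP by purified PKM2. Final conditions included 0.1 nM enzyme, PEP and ADP at 0.5 and 0.1 mM, pH 7.2 imidazole buffer with BSA, and a one-hour room-temperature reaction.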

[16] = target: Alpha-galactosidase A (Homo sapiens) (UniProt P06280); assay: Counterscreen for Glucocerebrosidase Inhibitors: qHTS Assay for Human alpha-Galactosidase at pH 4.5 (AID 992); also: 0% is about no effect
Method in brief: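 Citrate buffer pH 4.5, Tween-20 0.005%. Enzyme 2 nM, substrate 80 uM, 20 min RT. Stop pH 10. Fluorescence Ex 365/Em 440. AC50 by Hill fit.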

[17] = target: alpha-glucosidase (Oryza sativa, rice) (UniProt Q653V4); assay: Counterscreen for Glucocerebrosidase Inhibitors: qHTS Assay for Rice alpha-Glucosidase at pH 5.0 (AID 997);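 also: 0% = full activity with enzyme and -100% = basal without enzyme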
Method in brief: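 Endpoint fluorogenic assay at pH 5.0: compounds (0.7 nM to 77 uM) titrated against 4 nM rice enzyme and 400 uM 4-MU-alpha-glucoside for 20 min at room temperature; NaOH/glycine stop, read ex 365/em 440 nm, Hill-fitted AC50.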

[18] = target: Cytochrome P450 2C19 (Homo sapiens) (UniProt P33261); assay: qHTS Assay for Inhibitors and Substrates of Cytochrome P450 2C19 (AID 899); also: potency is read from the fitted curve at half-maximal effect; nearly all actives have a fitted effect of over 60% in size
Method in brief: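 5 nM human CYP2C19 with 10uM Luciferin-H EGE (at KM) in 50mM KPO4, compound preincubated 10 min at 37C, then NADPH regeneration for 60 min at 37C. Luciferin read by luminescence after detection reagent; normalized to 57uM ketoconazole as full inhibition.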

[19] = target: Cytochrome P450 2C9 (Homo sapiens) (UniProt P11712); assay: qHTS Assay for Inhibitors and Substrates of Cytochrome P450 2C9 (AID 883); also: potency is read from the fitted curve at half-maximal effect; nearly all actives have a fitted effect of over 60% in size
Method in brief: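 Human CYP2C9 (10nM) with Luciferin-H at 100uM (its KM) in 25mM KPO4; compound preincubated 10 min at 37C, then NADPH regeneration for 60 min at 37C. Luciferin read by luminescence after detection reagent; normalized to 57uM sulphaphenazole as full inhibition.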

Chain of Glucocorticoid receptor (Homo sapiens) (P04150 whole entry, looked up, the tested form may be a part): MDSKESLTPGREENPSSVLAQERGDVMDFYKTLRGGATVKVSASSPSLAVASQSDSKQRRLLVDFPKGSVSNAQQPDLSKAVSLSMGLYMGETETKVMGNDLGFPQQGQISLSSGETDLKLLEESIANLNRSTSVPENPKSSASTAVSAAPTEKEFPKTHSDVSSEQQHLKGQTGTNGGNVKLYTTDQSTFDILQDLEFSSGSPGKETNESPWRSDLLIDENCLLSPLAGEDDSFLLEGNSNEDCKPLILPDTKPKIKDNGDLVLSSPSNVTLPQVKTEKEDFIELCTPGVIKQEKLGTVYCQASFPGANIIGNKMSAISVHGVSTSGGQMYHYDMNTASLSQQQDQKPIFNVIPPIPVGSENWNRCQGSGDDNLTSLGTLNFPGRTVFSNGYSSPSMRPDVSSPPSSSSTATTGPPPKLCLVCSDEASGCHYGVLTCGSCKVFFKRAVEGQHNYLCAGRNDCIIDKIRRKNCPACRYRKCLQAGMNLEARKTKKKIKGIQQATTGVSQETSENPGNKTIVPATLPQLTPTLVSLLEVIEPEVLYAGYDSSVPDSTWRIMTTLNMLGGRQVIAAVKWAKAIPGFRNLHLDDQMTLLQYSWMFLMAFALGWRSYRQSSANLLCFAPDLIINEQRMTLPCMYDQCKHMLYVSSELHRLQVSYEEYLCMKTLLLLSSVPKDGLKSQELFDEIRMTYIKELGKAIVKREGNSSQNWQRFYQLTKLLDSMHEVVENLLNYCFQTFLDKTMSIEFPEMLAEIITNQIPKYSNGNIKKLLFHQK
Chain of DNA dC->dU-editing enzyme APOBEC-3G (Homo sapiens) (Q9HC16 whole entry, looked up): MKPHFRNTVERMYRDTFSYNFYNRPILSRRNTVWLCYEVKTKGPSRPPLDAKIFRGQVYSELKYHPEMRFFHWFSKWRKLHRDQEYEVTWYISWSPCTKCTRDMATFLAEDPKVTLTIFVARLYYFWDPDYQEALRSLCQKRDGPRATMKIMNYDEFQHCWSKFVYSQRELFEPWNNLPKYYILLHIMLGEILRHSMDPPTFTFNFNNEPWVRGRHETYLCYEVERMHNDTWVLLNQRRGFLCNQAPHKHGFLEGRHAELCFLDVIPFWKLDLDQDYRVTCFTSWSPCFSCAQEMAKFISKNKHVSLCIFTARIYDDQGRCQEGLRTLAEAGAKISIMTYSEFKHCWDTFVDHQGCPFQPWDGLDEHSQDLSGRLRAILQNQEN
Chain of Pyruvate kinase PKM (Homo sapiens) (P14618 whole entry, looked up): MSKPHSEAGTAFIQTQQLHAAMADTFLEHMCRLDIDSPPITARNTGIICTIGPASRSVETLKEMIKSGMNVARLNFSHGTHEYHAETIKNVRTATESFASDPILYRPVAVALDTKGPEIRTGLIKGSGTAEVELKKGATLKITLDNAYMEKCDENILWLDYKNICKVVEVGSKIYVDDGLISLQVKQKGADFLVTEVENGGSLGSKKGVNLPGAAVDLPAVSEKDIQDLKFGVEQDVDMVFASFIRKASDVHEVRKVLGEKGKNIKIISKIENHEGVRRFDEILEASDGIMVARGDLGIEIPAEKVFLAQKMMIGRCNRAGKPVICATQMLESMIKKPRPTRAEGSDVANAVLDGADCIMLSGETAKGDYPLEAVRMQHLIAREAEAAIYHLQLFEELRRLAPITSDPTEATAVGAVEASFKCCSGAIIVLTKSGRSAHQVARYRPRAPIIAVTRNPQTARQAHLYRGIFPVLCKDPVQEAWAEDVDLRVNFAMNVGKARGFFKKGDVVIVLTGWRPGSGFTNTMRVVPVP
Chain of Ubiquitin carboxyl-terminal hydrolase 1 (Homo sapiens) (O94782 whole entry, looked up): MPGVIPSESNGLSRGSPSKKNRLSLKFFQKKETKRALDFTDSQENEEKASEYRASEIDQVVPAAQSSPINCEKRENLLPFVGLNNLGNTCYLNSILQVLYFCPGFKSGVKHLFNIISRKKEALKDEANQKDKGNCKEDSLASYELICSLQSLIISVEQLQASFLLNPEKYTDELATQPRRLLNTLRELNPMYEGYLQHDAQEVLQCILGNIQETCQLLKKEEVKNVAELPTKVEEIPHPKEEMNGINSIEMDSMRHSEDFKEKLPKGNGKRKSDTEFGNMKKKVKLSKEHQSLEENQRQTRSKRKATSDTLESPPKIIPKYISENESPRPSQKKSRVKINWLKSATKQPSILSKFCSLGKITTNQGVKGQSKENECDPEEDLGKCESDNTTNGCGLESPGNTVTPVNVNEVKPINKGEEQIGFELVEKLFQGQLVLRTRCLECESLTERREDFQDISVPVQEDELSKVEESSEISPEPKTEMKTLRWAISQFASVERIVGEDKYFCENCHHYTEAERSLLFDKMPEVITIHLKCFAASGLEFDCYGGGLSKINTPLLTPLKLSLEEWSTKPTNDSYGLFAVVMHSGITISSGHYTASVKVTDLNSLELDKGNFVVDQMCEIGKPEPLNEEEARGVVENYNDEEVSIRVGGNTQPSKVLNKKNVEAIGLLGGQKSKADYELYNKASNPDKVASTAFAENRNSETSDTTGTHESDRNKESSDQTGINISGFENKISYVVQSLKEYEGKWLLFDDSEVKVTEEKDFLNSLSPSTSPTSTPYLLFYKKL
Chain of Cytochrome P450 2C19 (Homo sapiens) (P33261 whole entry, looked up): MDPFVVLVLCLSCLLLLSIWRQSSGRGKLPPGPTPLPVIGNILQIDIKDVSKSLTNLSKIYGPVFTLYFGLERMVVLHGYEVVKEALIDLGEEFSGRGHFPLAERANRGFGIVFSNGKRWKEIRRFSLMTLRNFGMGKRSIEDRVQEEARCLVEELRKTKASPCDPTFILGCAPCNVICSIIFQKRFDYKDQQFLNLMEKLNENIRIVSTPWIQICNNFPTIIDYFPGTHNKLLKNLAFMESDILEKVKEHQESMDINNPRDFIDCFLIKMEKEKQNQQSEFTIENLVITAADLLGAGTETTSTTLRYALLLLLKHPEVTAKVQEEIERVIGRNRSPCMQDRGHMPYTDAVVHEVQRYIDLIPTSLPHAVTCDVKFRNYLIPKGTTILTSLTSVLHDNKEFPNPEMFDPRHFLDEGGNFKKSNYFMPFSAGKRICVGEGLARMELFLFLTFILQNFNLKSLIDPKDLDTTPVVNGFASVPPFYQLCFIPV
Chain of Alpha-galactosidase A (Homo sapiens) (P06280 whole entry, looked up): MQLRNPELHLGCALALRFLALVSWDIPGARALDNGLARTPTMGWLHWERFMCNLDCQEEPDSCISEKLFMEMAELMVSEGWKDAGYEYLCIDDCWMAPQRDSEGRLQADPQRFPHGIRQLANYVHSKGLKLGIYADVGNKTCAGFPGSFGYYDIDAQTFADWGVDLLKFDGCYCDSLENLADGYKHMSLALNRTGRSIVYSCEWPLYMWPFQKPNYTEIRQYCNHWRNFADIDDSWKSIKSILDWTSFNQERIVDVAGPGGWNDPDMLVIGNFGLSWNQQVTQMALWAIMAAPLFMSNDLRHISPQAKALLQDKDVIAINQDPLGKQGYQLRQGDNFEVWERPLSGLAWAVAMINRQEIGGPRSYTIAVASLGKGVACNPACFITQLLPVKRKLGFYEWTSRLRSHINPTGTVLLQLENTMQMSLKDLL
Chain of Cytochrome P450 1A2 (Homo sapiens) (P05177 whole entry, looked up): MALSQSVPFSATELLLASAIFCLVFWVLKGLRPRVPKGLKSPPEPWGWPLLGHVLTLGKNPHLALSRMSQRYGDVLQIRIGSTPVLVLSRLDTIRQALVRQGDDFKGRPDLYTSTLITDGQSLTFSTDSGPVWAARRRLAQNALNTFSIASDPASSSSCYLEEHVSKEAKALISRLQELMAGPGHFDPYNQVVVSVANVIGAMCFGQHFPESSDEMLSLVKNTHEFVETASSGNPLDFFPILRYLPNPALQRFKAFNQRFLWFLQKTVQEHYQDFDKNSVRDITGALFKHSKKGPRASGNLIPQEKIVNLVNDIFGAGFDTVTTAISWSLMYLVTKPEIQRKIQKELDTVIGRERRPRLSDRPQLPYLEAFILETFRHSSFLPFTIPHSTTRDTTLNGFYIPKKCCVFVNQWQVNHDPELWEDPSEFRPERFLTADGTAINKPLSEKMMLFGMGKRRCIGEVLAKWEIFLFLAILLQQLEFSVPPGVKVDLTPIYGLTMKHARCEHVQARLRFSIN
Chain of Cytochrome P450 3A4 (Homo sapiens) (P08684 whole entry, looked up): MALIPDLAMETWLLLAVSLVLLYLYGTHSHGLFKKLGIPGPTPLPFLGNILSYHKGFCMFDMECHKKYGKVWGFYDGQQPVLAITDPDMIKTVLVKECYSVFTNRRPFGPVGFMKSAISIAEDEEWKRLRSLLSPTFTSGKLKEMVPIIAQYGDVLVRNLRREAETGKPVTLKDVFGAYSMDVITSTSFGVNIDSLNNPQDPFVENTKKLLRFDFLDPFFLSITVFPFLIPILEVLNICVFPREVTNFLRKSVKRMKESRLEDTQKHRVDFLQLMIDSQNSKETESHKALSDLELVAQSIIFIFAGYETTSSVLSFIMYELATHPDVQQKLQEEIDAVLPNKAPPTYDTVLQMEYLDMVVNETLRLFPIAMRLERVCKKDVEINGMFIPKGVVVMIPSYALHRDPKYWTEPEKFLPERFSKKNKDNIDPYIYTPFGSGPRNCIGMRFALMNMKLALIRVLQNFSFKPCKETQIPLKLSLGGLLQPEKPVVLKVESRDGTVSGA
Chain of Guanine nucleotide-binding protein G(i) subunit alpha-1 (Homo sapiens) (P63096 whole entry, looked up): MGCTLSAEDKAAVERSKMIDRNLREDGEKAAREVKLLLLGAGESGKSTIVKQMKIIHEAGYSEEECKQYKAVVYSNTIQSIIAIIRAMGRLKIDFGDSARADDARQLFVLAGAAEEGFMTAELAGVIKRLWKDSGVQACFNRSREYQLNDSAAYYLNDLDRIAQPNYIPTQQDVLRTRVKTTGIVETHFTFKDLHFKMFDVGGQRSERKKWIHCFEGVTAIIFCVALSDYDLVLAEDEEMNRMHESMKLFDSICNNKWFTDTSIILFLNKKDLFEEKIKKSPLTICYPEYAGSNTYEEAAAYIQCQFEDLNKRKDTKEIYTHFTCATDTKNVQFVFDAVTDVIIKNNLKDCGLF

C[C@@]12C(=O)OC(=O)[C@@]1(C)[C@@H]1CC[C@@H]2O1
active: Potency [1] 31.6 µM
inactive: Potency [2] > 46 µM | Potency [3] > 46 µM | Potency [4] | Potency [5] | Potency [6] | Potency [7] | Potency [8] | Potency [9]

CC/C=C\C/C=C\C/C=C\C/C=C\C/C=C\CCCCCC(=O)O
inactive: activity change, negative = inhibition [8] -1.57% [at 6.83 µM] | activity change, negative = inhibition [9] -17.3% [at 3.88 µM]

O=C1CCc2c(ccc3ccccc23)O1
inactive: Potency [2] > 46 µM | Potency [3] > 46 µM | Potency [10] | Potency [4] | Potency [6] | Potency [7] | Potency [8] | Potency [9]

CCn1ccnc1C[C@@H]1COc2ccccc2O1
inactive: activity change, negative = inhibition [11] -4.02% | activity, negative = inhibition [12] -3.71% | Potency [2] > 46 µM | Potency [3] > 46 µM | Potency [4] | outcome [13] | Potency [14] | outcome [15] | outcome [16] | outcome [17] | Potency [7] | Potency [8] | Potency [9]
active: Potency [1] 15.8 µM

Cc1sc(N)c(C(=O)c2cccc(C(F)(F)F)c2)c1C
inactive: Potency [3] > 46 µM | Potency [5] | Potency [7] | Potency [8] | Potency [9]
active: Potency [6] 50.1 µM

CCCCC/C=C\C/C=C\C/C=C\C/C=C\CCCC(=O)O
inactive: Potency [5] | activity change, negative = inhibition [8] 3.96% [at 6.83 µM] | activity change, negative = inhibition [9] 40.9% [at 3.88 µM]

C[C@@H](/C=C\c1cccc(Oc2ccc(F)cc2)c1)N(O)C(N)=O
active: Potency [1] 1 µM and 158 nM | Potency [18] 1.58 µM and 3.98 µM
inactive: activity change, negative = inhibition [11] -4.07% | activity, negative = inhibition [12] 13.8% | Potency [3] > 46 µM | Potency [10] | Potency [4] | outcome [13] | Potency [5] | Potency [14] | outcome [15] | outcome [16] | outcome [17] | Potency [7] | Potency [8] | Potency [9]

CCOC(=O)C1=C(C)NC(C)=C(C(=O)OC)[C@H]1c1cccc([N+](=O)[O-])c1
inactive: activity change, negative = inhibition [11] -17% | activity, negative = inhibition [12] 17.9% | outcome [13] | Potency [14] | outcome [15] | outcome [16] | outcome [17] | Potency [7] | Potency [8] | Potency [9]
active: Potency [1] 15.8 µM | Potency [19] 1.58 µM and 158 nM | Potency [18] 1.26 µM and 251 nM

COc1ccc2[nH]c(-c3ccccc3)c(CCNC(C)=O)c2c1
inactive: Potency [2] > 46 µM | Potency [3] > 46 µM | Potency [10] | Potency [5] | Potency [7] | Potency [8] | Potency [9]
active: Potency [1] 1.26 µM | Potency [18] 7.94 µM
